{"source": "the supplement of paper PMC3898565", "note": "Structures can show the parent of a compound that is named as a salt. ± gives the uncertainty stated by the source.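 Also: viable cell number estimated from Alamar Blue fluorescence read at 560/90, part of a single-dose primary screen of an FDA-approved drug library.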", "data": [{"test_system": "U87", "assay": "cell viability relative to vehicle control; higher = less growth inhibition (less active)", "settings": "10 µM; 72 h", "units": {"cell viability": "%"}, "values": [{"smiles": "CC(C)CC(N(C)C)C1(c2ccc(Cl)cc2)CCC1", "note": "(stereo not given)", "cell viability": "108 ± 1.9"}, {"smiles": "c1cncc([C@@H]2CCCN2)c1", "note": "[Nornicotine]", "cell viability": "111 ± 3.4"}, {"smiles": "CCCN1C[C@H](CSC)C[C@@H]2c3cccc4[nH]cc(c34)C[C@H]21", "note": "[Pergolide]", "cell viability": "109.4 ± 1"}, {"smiles": "NC(=O)OCCCc1ccccc1", "cell viability": "104 ± 1.9"}, {"smiles": "NC1=NC(=O)C(c2ccccc2)O1", "note": "(stereo not given) [Pemoline]", "cell viability": "102.8 ± 0.87"}, {"smiles": "C[C@]12Cc3c[nH]nc3C[C@@H]1CC[C@@H]1[C@@H]2CC[C@@]2(C)[C@H]1CC[C@]2(C)O", "note": "[Stanozolol]", "cell viability": "107 ± 2.4"}, {"smiles": "c1ccc(Cn2ccnc2)cc1", "cell viability": "105 ± 1.2"}, {"smiles": "Cc1nnc2n1-c1ccc(Cl)cc1C(c1ccccc1)=NC2", "note": "[Alprazolam]", "cell viability": "89.23 ± 0.4"}, {"smiles": "CNCC(O)c1ccc(O)cc1", "note": "(stereo not given)", "cell viability": "107 ± 4.5"}, {"smiles": "C[C@]12CC[C@H](O)CC1=CC[C@@H]1[C@@H]2CC[C@@]2(C)[C@H]1CC[C@]2(C)O", "cell viability": "127 ± 3.6"}, {"smiles": "c1ccc2c(c1)Nc1ccccc1S2", "cell viability": "110.5 ± 0.17"}, {"smiles": "CS(=O)(=O)Nc1ccc(Cc2noc(-c3ccc4[nH]cc(CCN)c4c3)n2)cc1", "cell viability": "106 ± 1.2"}, {"smiles": "CC[C@@H]1C=CC=CC[C@H](C)[C@@H](O)[C@@H](C)C(=O)[C@H](C)[C@@H](O)[C@H](C)C(=O)[C@H](C)[C@@H](O)[C@H](C)C=CC(=O)O[C@H]2[C@@H](C)[C@@H](CC1)O[C@@]1(CC[C@@H](C)[C@@H](C[C@H](C)O)O1)[C@@H]2C", "cell viability": "109 ± 11"}, {"smiles": "CCN(C(C)=O)c1cccc(-c2ccnc3c(C#N)cnn23)c1", "note": "[Zaleplon]", "cell viability": "111.7 ± 0.3"}, {"smiles": "COC(=O)N1CCN(C(=O)Cc2ccc(Cl)c(Cl)c2)C(CN2CCCC2)C1", "note": "(stereo not given)", "cell viability": "105 ± 2.6"}, {"smiles": "O=c1c2ccccc2[se]n1-c1ccccc1", "cell viability": "107 ± 1.6"}, {"smiles": "NCCc1ccccn1", "cell viability": "104 ± 1.4"}, {"smiles": "COc1ccc2[nH]cc(C3=CCNCC3)c2c1", "cell viability": "105 ± 2.3"}, {"smiles": "OC1CCCCC1N1CCC(c2ccccc2)CC1", "note": "(stereo not given)", "cell viability": "95 ± 2.2"}, {"smiles": "C#CCN(C)[C@H](C)Cc1ccccc1", "note": "[Selegiline]", "cell viability": "103 ± 1.2"}, {"smiles": "COc1cc2c(cc1OC)[C@@]13CCN4CC5=CCO[C@H]6CC(=O)N2[C@H]1[C@H]6[C@H]5C[C@H]43", "note": "[Brucine]", "cell viability": "107 ± 1.1"}, {"smiles": "CN1CC[C@]2(c3cccc(O)c3)Cc3nc4ccccc4cc3C[C@H]2C1", "cell viability": "103 ± 1.4"}, {"smiles": "CN1C(=O)CN=C(c2ccccc2)c2cc([N+](=O)[O-])ccc21", "note": "[Nimetazepam]", "cell viability": "108 ± 2.6"}, {"smiles": "c1ccc2c3c([nH]c2c1)CNCC3", "cell viability": "104 ± 1.1"}, {"smiles": "COc1ccc2c(c1)[C@]13CCCC[C@@H]1[C@H](C2)N(C)CC3", "note": "[d-3-Methoxy-N-methylmorphinan hydrobromide]", "cell viability": "103 ± 1.2"}, {"smiles": "CNC(=O)Oc1ccc2c(c1)[C@]1(C)CCN(C)[C@@H]1N2C", "note": "[Physostigmine]", "cell viability": "93 ± 1.4"}, {"smiles": "CNC1CC(c2ccc(Cl)c(Cl)c2)c2ccccc21", "note": "(stereo not given) [Indatraline]", "cell viability": "99.93 ± 0.57"}, {"smiles": "NC(=O)C[S+]([O-])C(c1ccccc1)c1ccccc1", "note": "(stereo not given) [Modafinil]", "cell viability": "107 ± 1.4"}, {"smiles": "CN1CC[C@]23CCCC[C@H]2[C@H]1Cc1ccc(O)cc13", "cell viability": "101.4 ± 0.14"}, {"smiles": "C=C1C[C@@H]2[C@H](CC[C@]3(C)C(=O)CC[C@@H]23)[C@@]2(C)C=CC(=O)C=C12", "cell viability": "107 ± 2.5"}, {"smiles": "C[C@]12CC[C@H](O)CC1=CC[C@@H]1[C@@H]2CC[C@]2(C)C(=O)CC[C@@H]12", "cell viability": "116 ± 9.3"}, {"smiles": "C[C@]12C/C(=C/O)C(=O)C[C@@H]1CC[C@@H]1[C@@H]2CC[C@@]2(C)[C@H]1CC[C@]2(C)O", "note": "[Oxymetholone]", "cell viability": "113 ± 2.5"}, {"smiles": "CC[C@@H](C(N)=O)N1CCCC1=O", "cell viability": "110 ± 12"}, {"smiles": "N=C(NCc1ccc(Cl)cc1)SCCCc1c[nH]cn1", "note": "[Clobenpropit]", "cell viability": "102 ± 1.4"}, {"smiles": "O=C1CN=C(c2ccccc2)c2cc([N+](=O)[O-])ccc2N1", "note": "[Nitrazepam]", "cell viability": "103.3 ± 0.55"}]}]}
